Measured values taken from PubChem BioAssay AID1671202 (University of Kansas High Throughput Screening Laboratory, 2021).
“And” between values parts separate entries of the source, which are not always exact repeats. Equal values may be shown once. The campaign covered roughly 190,000 compounds. About 6,900 (3.6%) were called active. Rule as the data show it: active = inhibition above about 50%; inactive = the rest. The full list was thinned out, with actives kept by preference.

biological target: Huntingtin (Homo sapiens) (UniProt P42858); test: mutant huntingtin-calmodulin interaction inhibitors – biochemical, AlphaScreen, primary screen (AID 1671202); conditions: AlphaScreen His-mHTT/GST-CaM binding, luminescence; at 15 µM, hits give high values;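 also: 0% = both proteins with DMSO and 100% = one protein alone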
Sequence (P42858 whole entry, looked up, stated change not applied): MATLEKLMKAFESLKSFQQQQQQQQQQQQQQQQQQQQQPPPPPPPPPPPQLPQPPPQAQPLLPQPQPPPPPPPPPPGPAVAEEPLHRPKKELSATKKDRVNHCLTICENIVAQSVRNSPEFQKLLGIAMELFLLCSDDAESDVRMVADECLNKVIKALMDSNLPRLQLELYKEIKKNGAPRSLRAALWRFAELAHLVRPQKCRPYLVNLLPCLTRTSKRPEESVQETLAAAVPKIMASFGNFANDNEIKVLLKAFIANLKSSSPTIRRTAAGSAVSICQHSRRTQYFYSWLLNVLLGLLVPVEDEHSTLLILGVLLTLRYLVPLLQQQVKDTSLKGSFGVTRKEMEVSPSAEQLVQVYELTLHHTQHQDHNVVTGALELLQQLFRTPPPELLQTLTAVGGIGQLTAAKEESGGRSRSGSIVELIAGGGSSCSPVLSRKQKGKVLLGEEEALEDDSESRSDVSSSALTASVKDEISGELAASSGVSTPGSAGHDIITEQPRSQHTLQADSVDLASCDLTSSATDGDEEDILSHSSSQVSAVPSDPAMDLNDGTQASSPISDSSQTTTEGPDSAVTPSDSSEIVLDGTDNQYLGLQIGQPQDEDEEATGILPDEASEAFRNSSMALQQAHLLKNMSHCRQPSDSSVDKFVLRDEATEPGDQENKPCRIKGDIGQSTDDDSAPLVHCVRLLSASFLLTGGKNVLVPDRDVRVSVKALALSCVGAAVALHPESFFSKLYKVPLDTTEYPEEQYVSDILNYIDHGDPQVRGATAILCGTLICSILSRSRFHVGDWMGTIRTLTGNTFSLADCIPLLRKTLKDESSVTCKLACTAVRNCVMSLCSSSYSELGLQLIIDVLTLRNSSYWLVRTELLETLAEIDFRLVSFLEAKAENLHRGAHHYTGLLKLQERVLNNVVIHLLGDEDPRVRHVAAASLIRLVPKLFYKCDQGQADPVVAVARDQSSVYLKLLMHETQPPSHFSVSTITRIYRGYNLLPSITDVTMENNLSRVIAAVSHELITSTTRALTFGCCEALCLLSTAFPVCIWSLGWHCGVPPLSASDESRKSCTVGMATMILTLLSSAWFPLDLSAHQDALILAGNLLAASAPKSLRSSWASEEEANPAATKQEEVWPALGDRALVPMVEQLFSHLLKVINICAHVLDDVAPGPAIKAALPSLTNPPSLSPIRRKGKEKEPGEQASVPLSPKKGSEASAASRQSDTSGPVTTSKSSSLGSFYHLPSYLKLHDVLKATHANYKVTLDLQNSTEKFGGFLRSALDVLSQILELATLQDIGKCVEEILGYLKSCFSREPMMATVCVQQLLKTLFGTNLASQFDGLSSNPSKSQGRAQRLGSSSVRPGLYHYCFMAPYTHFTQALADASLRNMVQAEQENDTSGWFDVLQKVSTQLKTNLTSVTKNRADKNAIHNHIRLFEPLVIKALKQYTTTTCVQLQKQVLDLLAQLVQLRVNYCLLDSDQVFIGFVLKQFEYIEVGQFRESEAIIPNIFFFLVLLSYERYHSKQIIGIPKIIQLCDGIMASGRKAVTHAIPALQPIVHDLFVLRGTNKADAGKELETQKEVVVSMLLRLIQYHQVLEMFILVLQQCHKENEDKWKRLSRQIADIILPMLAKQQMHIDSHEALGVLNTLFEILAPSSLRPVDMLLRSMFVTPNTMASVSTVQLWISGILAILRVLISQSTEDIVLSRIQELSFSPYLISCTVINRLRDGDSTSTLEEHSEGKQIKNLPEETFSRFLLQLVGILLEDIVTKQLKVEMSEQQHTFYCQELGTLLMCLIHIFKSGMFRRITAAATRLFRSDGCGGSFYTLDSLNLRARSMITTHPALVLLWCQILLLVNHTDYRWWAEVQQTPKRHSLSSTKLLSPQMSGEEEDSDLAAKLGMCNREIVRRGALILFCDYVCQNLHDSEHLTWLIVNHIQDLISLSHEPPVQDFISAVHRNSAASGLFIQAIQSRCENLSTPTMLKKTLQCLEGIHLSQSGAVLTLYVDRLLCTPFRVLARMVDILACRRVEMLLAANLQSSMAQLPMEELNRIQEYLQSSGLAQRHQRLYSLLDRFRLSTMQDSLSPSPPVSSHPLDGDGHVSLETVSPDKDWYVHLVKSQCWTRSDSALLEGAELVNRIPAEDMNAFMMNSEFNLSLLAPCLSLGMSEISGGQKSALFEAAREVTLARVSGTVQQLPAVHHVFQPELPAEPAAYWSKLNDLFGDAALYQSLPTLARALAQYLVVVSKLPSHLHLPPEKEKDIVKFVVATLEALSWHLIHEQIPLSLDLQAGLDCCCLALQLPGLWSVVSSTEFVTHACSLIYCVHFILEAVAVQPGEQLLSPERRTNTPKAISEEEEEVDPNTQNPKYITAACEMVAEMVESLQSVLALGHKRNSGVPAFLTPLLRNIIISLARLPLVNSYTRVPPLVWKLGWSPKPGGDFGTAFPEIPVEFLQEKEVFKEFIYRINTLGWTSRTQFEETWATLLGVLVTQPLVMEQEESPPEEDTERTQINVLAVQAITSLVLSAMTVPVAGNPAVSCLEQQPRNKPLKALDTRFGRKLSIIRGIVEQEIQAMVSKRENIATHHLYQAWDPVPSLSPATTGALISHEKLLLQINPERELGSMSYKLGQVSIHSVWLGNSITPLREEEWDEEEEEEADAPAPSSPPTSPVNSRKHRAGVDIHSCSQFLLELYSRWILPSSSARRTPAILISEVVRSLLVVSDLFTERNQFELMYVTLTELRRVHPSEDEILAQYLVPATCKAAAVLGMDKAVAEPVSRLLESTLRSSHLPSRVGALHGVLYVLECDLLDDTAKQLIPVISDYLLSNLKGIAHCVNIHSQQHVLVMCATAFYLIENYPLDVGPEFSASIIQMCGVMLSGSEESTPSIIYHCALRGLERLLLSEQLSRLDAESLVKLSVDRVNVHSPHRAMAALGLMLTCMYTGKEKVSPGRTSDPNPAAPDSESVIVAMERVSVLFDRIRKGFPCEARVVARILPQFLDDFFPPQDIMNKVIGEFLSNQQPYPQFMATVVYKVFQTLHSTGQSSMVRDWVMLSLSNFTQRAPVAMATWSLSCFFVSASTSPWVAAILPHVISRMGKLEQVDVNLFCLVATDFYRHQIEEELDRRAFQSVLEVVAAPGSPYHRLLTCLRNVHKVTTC

Row | SMILES | inhibition
1 | CS(=O)(=O)N1CCc2cc(NC(=O)Nc3ccccc3)ccc21 | 12.4% (inactive)
2 | Cc1cccc(OCC(O)CNC2CCCC2)c1 (stereo not drawn) | -1.4% (inactive)
3 | CCc1ccc(CNC(=O)C2CC(=O)N(c3ccc4c(c3)CCN4C(C)=O)C2)cc1 (stereo not drawn) | -4.01% (inactive)
4 | O=C(CN1C(=O)S/C(=C\c2ccccc2)C1=O)Nc1ccccc1Cl | -5% (inactive)
5 | O=C1C2CC(Br)C(Br)CC2C(=O)N1c1ccc([N+](=O)[O-])cc1 (stereo not drawn) | 0% (inactive)
6 | CCCC(=O)N1CCN(c2nc3c(s2)c(C)nn3-c2ccc(F)cc2)CC1 | 0.3% (inactive)
7 | COc1ccccc1NC(=O)c1c(NCc2ccncc2)sc2c1CCCC2 | 65% (active)
8 | CCOc1ccc(-n2nc(C(=O)Nc3ccc(F)cc3)c3ccccc3c2=O)cc1 | -5% (inactive)
9 | CCc1cc(C(=O)Nc2ccccc2)no1 | -4.5% (inactive)
10 | Fc1cnc(N2CCOCC2)nc1NCc1ccccc1 | 0.7% (inactive)
11 | CN1CCC2(CC1)N=C(c1ccc3c(c1)OCO3)CC(c1cc(Cl)ccc1O)N2 (stereo not drawn) | 16% (inactive)
12 | Cc1oc2c(Cl)c(Cl)c(O)cc2c1[N+](=O)[O-] | 32% (inactive)
13 | CCCCOc1ccc(/C=C(\C#N)c2nc3ccccc3[nH]2)cc1 | -1% (inactive)
14 | COc1ccc(C(=O)Nc2cc(-c3ccccn3)no2)cc1 | -10.4% (inactive)
15 | COC(=O)Nc1nc(CC(=O)NCc2ccco2)cs1 | -3.8% (inactive)
16 | COc1ccc(NC(=O)C[C@H]2C(=O)N(CCc3ccccc3)C[C@@H]2C)cc1 | -5.1% (inactive)
17 | COCCCNC(=O)C1CCN(c2nnc(-c3ccccc3)o2)CC1 | 2.64% (inactive)
18 | Cc1ccc(CNC(=O)c2cccc(N3CCNC(c4ccccc4)C3)n2)cc1 (stereo not drawn) | 57.7% (active)
19 | O=C(CSc1ncn[nH]1)c1ccc(O)c(O)c1 | -5.2% (inactive) and -1% (inactive)
20 | COc1ccc(C(=O)Nc2ccc(-n3nncc3-c3ccccc3)cc2)cc1 | 18% (inactive)
21 | CN(C)c1ccc(CNCC23CC4CC(C2)CC(c2ccccc2)(C4)C3)cc1 | 100% (active)
22 | Oc1c(C(Nc2ccccn2)c2ccc(OC(F)F)cc2)ccc2cccnc12 (stereo not drawn) | 97% (active)
23 | O=C(COc1ccc([N+](=O)[O-])cc1)c1ccc(O)cc1O | 2.4% (inactive)
24 | Cc1ccnc(N2CCCC(C(=O)NCCc3ccc(Cl)cc3)C2)n1 (stereo not drawn) | 7.6% (inactive)

Row | SMILES | inhibition
25 | O=C(NC1CC2CC1CN2C(=O)c1ccc(C(F)(F)F)cc1)c1cccnc1 (stereo not drawn) | 6.1% (inactive)
26 | CC1=C(C#N)C(=O)NC(=O)/C1=C\c1ccc(-c2ccc(Cl)c(C(=O)O)c2)o1 | 13% (inactive)
27 | O=C(Nc1cc(F)ccc1F)C(c1ccccc1)n1cccc1 (stereo not drawn) | 42.3% (inactive)
28 | Cc1cccc(-n2nnc(C(=O)NCCN3CCCC3)c2N)c1 | 2% (inactive)
29 | COc1cc(OC)c(N2C=C(C#N)S(=O)(=O)c3ccc(F)cc32)cc1Cl | -0.3% (inactive)
30 | Cc1cc(C)nc(NC(=O)c2cccc(F)c2)c1 | -6.5% (inactive)
31 | Cc1cccc(N2CCC(C(=O)NCc3ccccc3F)C2=O)c1C (stereo not drawn) | -0.6% (inactive)
32 | O=C(Nc1nncs1)c1ccc2nc(-c3ccco3)c(-c3ccco3)nc2c1 | 99.4% (active)
33 | O=C1NC(=O)/C(=C/c2ccc(-c3ccc([N+](=O)[O-])cc3)o2)S1 | 3% (inactive)
34 | Cc1cc2c(N3CCC(C(=O)Nc4cccc(F)c4)CC3)nccc2s1 | 45.2% (inactive)
35 | Cc1ccc(C)c(NC(=O)Cc2ccccc2)c1 | 0.9% (inactive)
36 | CCOc1cc(/C=C2\C(=O)NN(c3ccccc3)C2=O)cc(Cl)c1OCC | 61% (active)
37 | Cc1ccc2c(c1)C(=O)N1CCCCC1C(=O)N2CC(=O)NCCN1CCCCCC1 (stereo not drawn) | 75% (active)
38 | O=C(Cc1ccc(F)cc1)NC1CCCC1 | -1.1% (inactive)
39 | O=C(Nc1ccc2c(c1)OCCO2)C1CCc2sc(C(=O)N3CCCC3)cc2C1 (stereo not drawn) | 12.3% (inactive)
40 | Cc1ccc(S(=O)(=O)N2CCc3c(c(COc4ccccc4)nn3C)C2)cc1C | 60.3% (active)
41 | O=C(CSc1cccc2cccnc12)Nc1ccc(Br)cc1 | 3.8% (inactive)
42 | O=C(NCc1ccco1)C1CN(S(=O)(=O)c2cccs2)CC12CCCCC2 (stereo not drawn) | 2.15% (inactive)
43 | CCOc1cccc(C(=O)Nc2ccc(-c3nc4ncccc4o3)cc2)c1 | -4% (inactive)
44 | Oc1cccc(N=Cc2cc(Cl)cc(Cl)c2O)c1 | 98% (active)
45 | CCOC(=O)CCNC(=O)N1CCn2cccc2C1c1ccc(Cl)cc1 (stereo not drawn) | 82.4% (active)
46 | COCCCNC(=O)c1ccc2c(c1)ncn2-c1ccc(F)c(F)c1 | 9% (inactive)
47 | COc1ccc(-n2c(-c3cccc([N+](=O)[O-])c3)cn3c4c(=O)n(C)c(=O)n(C)c4nc23)cc1 | 4% (inactive)
48 | CCC(C)NC(=O)Cn1cnc2c(oc3ccccc32)c1=O (stereo not drawn) | -6.1% (inactive)

Row | SMILES | inhibition
49 | CN(C)c1ccc(C(O)(c2ccccc2)c2ccccc2)cc1 | 76% (active)
50 | Clc1ccc(C2=CC(c3ccccc3)n3ncnc3N2)cc1 (stereo not drawn) | 1% (inactive) and -2.22% (inactive)
51 | Cc1cc(OC(=O)C=Cc2ccccc2)c([N+](=O)[O-])c(=O)[nH]1 | 7.1% (inactive)
52 | Oc1ccc2c(c1)OCC1c3cc4c(cc3OC21)OCO4 (stereo not drawn) | 65.8% (active)
53 | CCCC(O)=C1C(=O)CC(C)(C)CC1=Nc1cccc([N+](=O)[O-])c1 | -1.5% (inactive)
54 | CC1C(=O)N(Cc2cn(Cc3ccco3)nn2)CCS(=O)(=O)N1Cc1ccc(-c2cccc(CO)c2)cc1 (stereo not drawn) | 30% (inactive)
55 | CCOC(=O)N1CCN(C(=O)C2CC(c3ccc(F)cc3)=NO2)CC1 (stereo not drawn) | 100% (active)
56 | CC(=O)c1cc2c3c(c1)C1C=CCC1C(c1cccc([N+](=O)[O-])c1)N3CC1CC=CC21 (stereo not drawn) | 97% (active)
57 | O=C(Cc1ccccc1F)N1CCOc2ccccc2C1 | 0.06% (inactive)
58 | CC(C)c1nc2c(NC(=O)C3CC3)cccn2n1 | -7.5% (inactive)
59 | Cc1cc(O)c2c(=O)c(-c3csc(C)n3)c(C(F)(F)F)oc2c1 | 1% (inactive)
60 | CCCNC(=O)C1CCN(Cc2c(C)n(CC)c3ccccc23)CC1 | 7.5% (inactive)
61 | CCOC(=O)Nc1ccc2c(c1)CN(C(=O)c1cccs1)CC2 | 2.5% (inactive)
62 | CCN1CCN(CC(O)COc2ccc(C34CC5CC(CC(C5)C3)C4)cc2)CC1 (stereo not drawn) | 50.3% (active)
63 | COc1cccc(NC(=O)C2(c3ccccc3)CCOCC2)c1 | 1.7% (inactive)
64 | O=[N+]([O-])c1ccc(CN2CC(N3CC=CC3)CS2(=O)=O)cc1 (stereo not drawn) | -3% (inactive)
65 | O=C(NCc1cccc(F)c1)c1cc2n(n1)CCCN(Cc1ccc(Cl)cc1)C2=O | 16.8% (inactive)
66 | O=C(Nc1c(F)cccc1F)N1CCc2[nH]cnc2C1c1ccncc1 (stereo not drawn) | -5.1% (inactive)
67 | COc1cc(C=C(C#N)c2nc(-c3ccc4c(c3)OCO4)cs2)cc(OC)c1OC(C)=O | -4.5% (inactive)
68 | CNC(=O)C[C@H]1C(=O)N(c2ccc(OC)cc2)C[C@@H]1Cc1ccccc1 | -3.3% (inactive)
69 | COc1ccc(Cl)cc1C(=O)N1CCN(c2ccc3nnc(-c4ccco4)n3n2)CC1 | 72% (active)
70 | COc1ccc(Br)cc1S(=O)(=O)NCCCn1ccnc1 | -3.1% (inactive)
71 | c1ccc(-c2n[nH]c(C3CCCN(Cc4ccccn4)C3)n2)cc1 (stereo not drawn) | 100% (active)
72 | CC1CCN(c2ccc([N+](=O)[O-])c(SCCO)c2)CC1 | 24% (inactive)

Row | SMILES | inhibition
73 | Cc1nnc2ccc(NC(=O)NCc3ccc(F)cc3)cn12 | -6.1% (inactive)
74 | CC1(C)CC(=O)C2=C(C1)Nc1ccc3ncccc3c1C2c1ccccc1C(F)(F)F (stereo not drawn) | 4% (inactive)
75 | Clc1ccc(-c2csc(Nc3ncccn3)n2)cc1 | -1% (inactive)
76 | O=C(CN1N=C(c2ccccc2)CCC1=O)NCCc1ccc(Cl)cc1 | 29% (inactive)
77 | COCC(=O)N1CCCC(c2ccnc(-c3ccccc3)n2)C1 (stereo not drawn) | -3.3% (inactive)
78 | COc1cc(OC)c(OC)cc1/C=C1N=C(/C=C/c2ccccc2)OC/1=O | -2% (inactive)
79 | O=C(C1COc2ccccc2O1)N1CCc2c(nc3cc(-c4ccccc4)[nH]n3c2=O)C1 (stereo not drawn) | 76.2% (active)
80 | CCn1c(SCc2ccccc2F)nnc1-c1cccc([N+](=O)[O-])c1 | 13.8% (inactive)
81 | O=C(NCc1ccccc1)c1ccccn1 | -4.7% (inactive)
82 | COc1cccc(Nc2ncc3c(n2)CCN(Cc2ccc(F)c(F)c2)C3)c1 | 33.9% (inactive)
83 | O=C(Nc1ccc(N2CCCCC2)nc1)C1CC1 | -1% (inactive)
84 | CCOC1CCc2oc(-c3ccsc3)c(C#CC(C)(C)O)c21 (stereo not drawn) | 11.3% (inactive)
85 | COc1ccc([N+](=O)[O-])cc1C1=N/C(=C/c2cccc(F)c2)C(=O)O1 | -5% (inactive)
86 | CC(=O)c1cccc(NC(=O)/C(=C\c2ccc3c(c2)OCO3)NC(=O)c2ccccc2Cl)c1 | 7% (inactive)
87 | Cc1ccc(C(=O)N2CCN(c3ccccc3)CC2)cc1 | 0.5% (inactive)
88 | COC(=O)c1cccc(NC(=O)N2CCc3c(nc4cc(-c5ccccc5)[nH]n4c3=O)C2)c1 | 7.79% (inactive)
89 | CC1=C(C#N)C(=O)N(CC(C)O)C(=O)/C1=C\c1ccc(-c2cccc(Cl)c2Cl)o1 (stereo not drawn) | 93% (active)
90 | CCOC(=O)NCCS(=O)(=O)N1CCN(c2ccc(OC)cc2)CC1 | 1.1% (inactive)
91 | O=C(c1cccc2[nH]cc(CN3CCCC3)c12)N1CCN(c2ccccc2)CC1 | 54.3% (active)
92 | COc1cc(CN2CCc3nc(N4CCCC4)ncc3C2)cc(OC)c1OC | 11.5% (inactive)
93 | Cc1ccc(-c2csc(NC(=O)c3ccc([N+](=O)[O-])cc3)n2)c(C)c1 | 10.4% (inactive)
